The nature of assay [1]: Cell Proliferation Assay against the HBL1 Cell Line (AID 651646).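 Further: cells exposed to compound for 48 h before reading.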 As to conditions: HBL1 DLBCL cells; at 46.1 µM (top of the series). A digest of the protocol:
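CellTiter-Glo luminescence after 48 h compound exposure at 37C gives percent activity, with DMSO as 100% and 9.2 uM bortezomib final as 0%. Cells: 500 log-phase HBL1 per well, RPMI plus 5% FBS.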

Assay [2] is described as follows: Cell Proliferation Assay against the TMD8 Cell Line (Caspase readout at 16 hrs) (AID 651712). Further: potency means the concentration at half of the fitted maximal effect. The note with it: TMD8 lymphoma cells, caspase activation luminescence. A digest of the protocol: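 Caspase-Glo luminescence measured apoptosis after a 16 h, 37 C compound exposure of TMD8 cells (500 cells/well, 5% FBS RPMI). DMSO set 0% and bortezomib at 9.2 uM final set 100% activity.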

Assay [3] can be described thus: Cell Proliferation Assay against the TMD8 Cell Line (Caspase readout at 8 hrs) (AID 651713). Further: potency means the concentration at half of the fitted maximal effect. The note with it: TMD8 lymphoma cells, caspase activation luminescence. Summed up:
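Caspase 3/7 activation in ABC DLBCL TMD8 cells is measured by luminescence after an 8 h compound exposure at 37C. Relative light units are scaled between DMSO (0%) and 9.2 uM final bortezomib (100%).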

The target in assay [4] is Tyrosine-protein kinase Yes (Homo sapiens) (UniProt P07947). Kind of assay: qHTS for small molecule inhibitors of Yes1 kinase: Primary Screen (AID 686947). Further: nearly all actives have a fitted effect of over 60% in size. Further: potency means the concentration at half of the fitted maximal effect. Summed up: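 ADP-Glo luminescence reports ADP formed by 4 nM Yes1 phosphorylating poly(E4Y) (0.3 mg/mL) with 0.1 mM ATP for 60 min at room temperature, following 20 min compound preincubation; normalised between DMSO wells with and without enzyme.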
(Quantitative high-throughput screening tests each substance at several concentrations.)

Assay [5] is described as follows: qHTS for small molecule inhibitors of Yes1 kinase: Counter Assay (AID 686950).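 Further: no kinase present so only ADP-Glo detection of a fixed ADP amount is tested; luminescence from ADP-Glo reporting ADP in a fixed ATP and ADP mixture; 0% = DMSO wells with ATP plus ADP and -100% = ATP-only wells without ADP.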 Summed up: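 ADP-Glo luminescence read after a 60 min room-temperature incubation of compound with an ATP/ADP mix (0.08 mM/0.02 mM) and no kinase, following a 20 min compound preincubation. Signal scaled between ATP+ADP (max) and 0.1 mM ATP-only (min) wells; Tris pH 7.5, Mg2+, DTT.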

Assay [6] in a line: qHTS assay for small molecule agonists of the antioxidant response element (ARE) signaling pathway (AID 651741; active means well fitted activation curve with a large enough effect in the signal ratio; the % refers to the signal ratio; further: potency means the concentration at half of the fitted maximal effect; on activation: % of control where 0% means no effect). Summed up:
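Beta-lactamase reporter under ARE control in HepG2 cells, 2,000 per well, was induced by 16 h compound treatment at 37 C. Read-out was fluorescence from LiveBLAzer B/G FRET substrate after 2 h at room temperature.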

A short description of assay [7]: qHTS assay for small molecule activators of the nuclear factor-kappa B (NF-kB) signaling pathway (AID 651749; active means well fitted activation curve with a large enough effect in the signal ratio; the % refers to the signal ratio; further: % of control where 0% means no effect). As to conditions: NF-kB-bla ME-180 cells, beta-lactamase FRET ratio, 16 h; stronger effect = higher value. Summed up:
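Activation measured after 16 hr compound treatment at 37C, 5% CO2, of 2,000 ME-180 cells/well stably expressing an NF-kB response element–driven beta-lactamase reporter, via FRET-disruption fluorescence.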

Assay [8] can be described thus: qHTS assay for environmental chemicals that activate the Aryl hydrocarbon Receptor (AhR) signaling pathway (AID 651777). Further: % of control where 0% means no effect; nearly all actives have a fitted effect of over 15% in size. As to conditions: 1A2-DRE human hepatoma cells, luciferase, 24 h; activation: stronger effect = higher value. Summed up: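 Luminescence read-out: One-Glo added for 30 min at RT after 24 hr compound treatment (37 C, 5% CO2) of human hepatoma cells expressing a DRE/CYP1A2 promoter–luciferase reporter; increased signal indicates AhR activation.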

Assay [9] concerns the target Peroxisome proliferator-activated receptor alpha (Homo sapiens) (UniProt Q07869). Kind of assay: qHTS assay for small molecule agonists of the peroxisome proliferator-activated receptor alpha (PPARalpha) signaling pathway (AID 651778). Further: % of control where 0% means no effect. The note with it: PathHunter PPARalpha complementation, chemiluminescence, 6 h; stronger effect = higher value. Summed up:
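Chemiluminescence from complemented enzyme reported PPARalpha activation in cells after 6 hr of compound treatment at 37 C. The detection reagent was incubated for 60 min at room temperature, and compounds were scored as agonists.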

A short description of assay [10]: qHTS assay for small molecule disruptors of the mitochondrial membrane potential - 5 hr assay (AID 651755; calls by dose curve; further: on the % scale 0 is the no-effect control and ±100 the full control effect; nearly all actives have a fitted effect of over 40% in size). A digest of the protocol:
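Membrane-potential dye readout: red aggregate (540 ex/590 em) versus green monomer (490 ex/535 em) fluorescence after 30 min dye loading, following 5 hr compound exposure at 37C of overnight-plated HepG2 cells.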

Assay [11] concerns the target Tumor necrosis factor (Homo sapiens) (UniProt P01375). As to the kind of experiment: qHTS assay to identify small molecules that stimulate Tumor Necrosis Factor-alpha (TNF-alpha) secretion (AID 651757; active means well fitted curve in the direction sought with a large enough effect in the signal ratio; the % refers to the signal ratio; further: 0% is about no effect). Summed up: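 Human monocytic THP-1 cells are plated, treated with compound and held at 37 C for 17 hrs. Labeled anti-TNF-alpha antibody mixture is then added; after 3 hr at room temperature, TR-FRET signal reports secreted TNF-alpha.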

Assay [12] deals with Nuclear receptor ROR-gamma (Homo sapiens) (UniProt P51449). Kind of assay: qHTS assay for small molecule antagonists of the retinoid-related orphan receptor gamma (ROR-gamma) signaling pathway (AID 651802).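 Further: CHO cells with doxycycline-induced ROR-gamma expression; on the % scale 0 is the no-effect control and ±100 the full control effect; nearly all actives have a fitted effect of over 60% in size.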 Summed up:
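Steps: cells dispensed; compound or DMSO transferred by pin tool; doxycycline added to induce the ROR response element-driven luciferase; plates held 16hr at 37C; ONE-Glo added and luminescence measured.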

The nature of assay [13]: qHTS assay to identify small molecules that stimulate interleukin-8 (IL-8) secretion (AID 651758; active means well fitted activation curve with a large enough effect in the signal ratio; the % refers to the signal ratio; further: 0% is about no effect). Summed up:
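Secreted IL-8 measured homogeneously by TR-FRET (two labelled anti-IL-8 antibodies, 1-3 h at room temperature) after a 16 h, 37 C compound treatment of THP-1 cells at 2000 cells/well.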

A short description of assay [14]: qHTS for Inhibitors of Ubiquitin-specific Protease USP2a Using CHOP2 as the Reporter: K633 Counterscreen (AID 652168). Further: % of control where 0% means no effect. A digest of the protocol: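 Detection-system control: fluorescence of K48-linked DiUb-4IQF substrate (100 nM as added) tracked over time, Ex 525/Em 598, with pinned compounds and no enzyme, in pH 8 Tris buffer containing beta-mercaptoethanol and 0.05% Chaps.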

A short description of assay [15]: qHTS for Inhibitors of Ubiquitin-specific Protease USP2a Using CHOP2 as the Reporter: Cytotox Assay (AID 652170).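 Further: HCT116 human colon cancer cells at 600 per well; plate controls were DMSO-treated cells for no effect and wells without cells for full effect; nearly all actives have a fitted effect of over 70% in size.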 A digest of the protocol: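 Cytotoxicity read as ATP luminescence (CellTiter-Glo) after 72 hr compound treatment at 37 deg C. Cells: HCT116, 600/well in DMEM plus 10% FBS. Normalization between DMSO-treated cells and cell-free wells.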
The target in assay [16] is Ubiquitin carboxyl-terminal hydrolase 2 (Homo sapiens) (UniProt O75604). As to the kind of experiment: qHTS for Inhibitors of Ubiquitin-specific Protease USP2a Using CHOP2 as the Reporter: K484 Substrate (AID 652173).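 Further: cleavage of internally quenched K48 di-ubiquitin substrate measured as rising fluorescence over time; nearly all actives have a fitted effect of over 70% in size.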 Summed up:
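Kinetic fluorescence (Ex 525/Em 598) tracked cleavage of an internally quenched K48 di-ubiquitin substrate, added as a 100 nM solution. The enzyme was added as a 5 nM USP2 solution before compound pinning, with no-enzyme controls. Buffer: Tris pH 8, beta-mercaptoethanol, CHAPS.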

Assay [17] has as its target Arylsulfatase A (Homo sapiens) (UniProt P15289). As to the kind of experiment: qHTS screen for enhancers of Arylsulfatase A (ASA1): LOPAC Validation Assay (AID 720538). Further: 0% is about no effect. As to conditions: outcome: dose series up to 57.5 µM. A digest of the protocol: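 First, ASA-I179S fibroblasts from an MLD patient adhered for 6 hrs. Next, compounds were added for 48h. Then pNCS substrate (0.5mM final) with lysis buffer reacted 14h at room temperature before NaOH stop and fluorescence measurement.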

The nature of assay [18]: qHTS for compounds that reverse cellular toxicity of Amyloid beta (A-beta) peptide in yeast: LOPAC Validation Assay (AID 720559).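 Further: plate controls were DMSO for no effect and equimolar ferric chloride plus clioquinol rescue for full effect.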 Summed up:
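Activity is expressed relative to DMSO and an equimolar ferric chloride/clioquinol mix. Compounds were pinned into medium with A-beta-expressing yeast, grown 48 hr at 30 C, then read by absorbance at 600 nm.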

A short description of assay [19]: qHTS for Activators of Parkin Expression: LOPAC Validation Assay (NLuc Reporter) (AID 720572). A digest of the protocol: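 Compound effects on Parkin promoter activity were measured as NanoLuc luminescence after 24 h at 37 C. The neuronal reporter line also carried FLuc, which was read first. LOPAC compounds were tested at 7 concentrations, with normalization to DMSO (0%) and positive control (100%).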

Assay [20] in a line: qHTS for Activators of Parkin Expression: LOPAC Validation Assay (FLuc Reporter) (AID 720573). A digest of the protocol:
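A neuronal cell line harbouring FLuc and NLuc reporters behind the Parkin promoter was exposed to compounds for 24 h. Firefly luciferase signal, measured after 10 min with detection reagent, was scaled to DMSO and positive-control wells.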

Molecules are shown by their SMILES. “And” between values parts separate entries of the source, which are not always exact repeats. Equal entries are not always repeated. Inconclusive results are not listed. The source made the active and inactive calls. Unless noted, the call rests on the fitted dose curve; in most records, active means well fitted curve in the direction sought with a large enough effect; inconclusive means small, poorly fitted or top-dose-only effect, or another doubt; inactive means no such curve, though single readings can be large; an effect the other way counts as inactive or inconclusive.

Sequence of Nuclear receptor ROR-gamma (Homo sapiens) (P51449 whole entry, looked up): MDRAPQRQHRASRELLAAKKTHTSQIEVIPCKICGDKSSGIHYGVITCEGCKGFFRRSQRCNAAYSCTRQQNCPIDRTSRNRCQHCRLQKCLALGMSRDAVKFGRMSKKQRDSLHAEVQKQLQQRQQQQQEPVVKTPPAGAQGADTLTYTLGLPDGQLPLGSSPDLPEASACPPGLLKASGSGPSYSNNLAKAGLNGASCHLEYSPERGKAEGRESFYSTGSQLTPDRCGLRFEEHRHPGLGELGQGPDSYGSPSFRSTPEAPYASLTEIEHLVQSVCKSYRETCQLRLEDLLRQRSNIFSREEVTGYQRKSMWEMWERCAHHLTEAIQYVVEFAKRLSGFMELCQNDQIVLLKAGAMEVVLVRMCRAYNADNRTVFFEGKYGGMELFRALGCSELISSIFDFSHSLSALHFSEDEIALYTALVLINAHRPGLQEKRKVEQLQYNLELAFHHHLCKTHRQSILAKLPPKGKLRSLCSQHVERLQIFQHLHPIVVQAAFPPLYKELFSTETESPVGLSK
Sequence of Peroxisome proliferator-activated receptor alpha (Homo sapiens) (Q07869 whole entry, looked up): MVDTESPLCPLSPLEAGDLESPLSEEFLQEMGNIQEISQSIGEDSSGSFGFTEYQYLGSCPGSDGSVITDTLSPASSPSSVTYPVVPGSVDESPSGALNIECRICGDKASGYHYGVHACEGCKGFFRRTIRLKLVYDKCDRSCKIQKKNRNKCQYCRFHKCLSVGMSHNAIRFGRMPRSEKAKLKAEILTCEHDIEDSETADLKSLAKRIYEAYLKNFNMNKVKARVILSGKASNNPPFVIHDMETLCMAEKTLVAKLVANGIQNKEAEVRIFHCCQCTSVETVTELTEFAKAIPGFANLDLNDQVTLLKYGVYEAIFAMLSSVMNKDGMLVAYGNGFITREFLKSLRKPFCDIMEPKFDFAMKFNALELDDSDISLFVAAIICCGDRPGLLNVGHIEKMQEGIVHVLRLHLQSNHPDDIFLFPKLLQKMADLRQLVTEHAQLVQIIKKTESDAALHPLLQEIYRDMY
Sequence of Arylsulfatase A (Homo sapiens) (P15289 whole entry, looked up): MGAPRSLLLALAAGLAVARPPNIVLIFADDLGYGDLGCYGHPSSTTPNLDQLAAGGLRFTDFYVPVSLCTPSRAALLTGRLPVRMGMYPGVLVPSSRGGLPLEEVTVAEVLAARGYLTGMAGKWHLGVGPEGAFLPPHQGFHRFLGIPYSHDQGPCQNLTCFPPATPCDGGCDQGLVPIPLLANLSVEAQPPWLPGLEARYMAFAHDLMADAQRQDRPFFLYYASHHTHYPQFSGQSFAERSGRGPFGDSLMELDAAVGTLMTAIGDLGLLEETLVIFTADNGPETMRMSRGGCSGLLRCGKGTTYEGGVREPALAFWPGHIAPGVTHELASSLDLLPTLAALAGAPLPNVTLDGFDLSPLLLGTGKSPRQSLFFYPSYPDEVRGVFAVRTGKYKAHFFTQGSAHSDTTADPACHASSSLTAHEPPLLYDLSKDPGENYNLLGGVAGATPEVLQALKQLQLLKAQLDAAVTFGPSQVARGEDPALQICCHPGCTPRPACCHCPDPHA
Sequence of Tumor necrosis factor (Homo sapiens) (P01375 whole entry, looked up): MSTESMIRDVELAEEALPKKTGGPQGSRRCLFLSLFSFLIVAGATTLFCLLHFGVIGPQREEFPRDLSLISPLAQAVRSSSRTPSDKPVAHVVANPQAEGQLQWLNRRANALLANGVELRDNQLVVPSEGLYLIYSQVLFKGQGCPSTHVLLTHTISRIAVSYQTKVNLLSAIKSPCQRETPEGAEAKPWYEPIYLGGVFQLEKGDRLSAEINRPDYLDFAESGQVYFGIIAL
Sequence of Tyrosine-protein kinase Yes (Homo sapiens) (P07947 whole entry, looked up): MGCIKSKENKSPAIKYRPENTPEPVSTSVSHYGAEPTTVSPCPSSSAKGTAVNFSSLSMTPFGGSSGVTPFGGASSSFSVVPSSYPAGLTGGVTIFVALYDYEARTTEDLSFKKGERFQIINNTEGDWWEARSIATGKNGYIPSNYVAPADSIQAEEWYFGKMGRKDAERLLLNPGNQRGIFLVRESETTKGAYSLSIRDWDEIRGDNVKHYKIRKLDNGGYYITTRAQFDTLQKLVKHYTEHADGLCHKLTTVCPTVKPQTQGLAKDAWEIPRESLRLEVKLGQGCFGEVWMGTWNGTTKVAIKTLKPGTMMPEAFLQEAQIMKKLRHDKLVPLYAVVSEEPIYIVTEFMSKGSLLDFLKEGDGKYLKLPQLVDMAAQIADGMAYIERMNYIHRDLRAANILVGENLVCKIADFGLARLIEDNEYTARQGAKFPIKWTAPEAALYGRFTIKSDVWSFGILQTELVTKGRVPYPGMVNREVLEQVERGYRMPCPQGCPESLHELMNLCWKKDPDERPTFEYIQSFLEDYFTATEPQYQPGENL
Sequence of Ubiquitin carboxyl-terminal hydrolase 2 (Homo sapiens) (O75604 whole entry, looked up): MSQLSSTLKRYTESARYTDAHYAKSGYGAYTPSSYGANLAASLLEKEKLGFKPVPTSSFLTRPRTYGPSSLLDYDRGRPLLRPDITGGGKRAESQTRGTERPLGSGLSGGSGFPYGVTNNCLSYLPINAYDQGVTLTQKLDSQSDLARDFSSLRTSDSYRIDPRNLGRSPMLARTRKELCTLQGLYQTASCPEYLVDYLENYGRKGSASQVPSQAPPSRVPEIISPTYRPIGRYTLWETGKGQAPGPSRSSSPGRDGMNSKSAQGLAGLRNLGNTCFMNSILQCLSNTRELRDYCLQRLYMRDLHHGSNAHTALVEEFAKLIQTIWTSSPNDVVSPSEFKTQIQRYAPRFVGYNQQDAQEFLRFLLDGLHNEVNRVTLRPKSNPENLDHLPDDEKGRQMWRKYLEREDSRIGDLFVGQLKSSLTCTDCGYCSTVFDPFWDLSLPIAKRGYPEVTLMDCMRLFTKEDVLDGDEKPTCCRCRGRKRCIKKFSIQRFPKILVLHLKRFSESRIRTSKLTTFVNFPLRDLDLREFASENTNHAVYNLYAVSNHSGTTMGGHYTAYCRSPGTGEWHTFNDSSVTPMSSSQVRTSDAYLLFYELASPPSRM

On to `C[C@@H](O[C@H]1OCCN(Cc2n[nH]c(=O)[nH]2)[C@H]1c1ccc(F)cc1)c1cc(C(F)(F)F)cc(C(F)(F)F)c1`, for which, in assay [1], the viability, percent of control was 8.93%. For the same compound, the Potency is 11.8 µM (active) in assay [2] and 33.2 µM (active) in [3]. Moreover, in assay [4], the Potency result was “inactive”. Moreover, the call in assay [5] was inactive.

In the case of `COC(=O)c1c(Cl)c(Cl)c(C(=O)OC)c(Cl)c1Cl`, the Potency in [6] is 54.5 µM (active). Besides, the activation is 0.623% (inactive) in assay [7] and 0.102% (inactive) in [8]. Moreover, in [9], the max response was -0.617% (inactive).

On to `CC(=O)OC/C=C(C)/C=C/C=C(C)/C=C/C1=C(C)CCCC1(C)C`, for which the Potency in assay [6] is 42.2 µM (active) and 54.5 µM (active). Besides, the activation in [7] is -1.82% (inactive) and 0.334% (inactive); in assay [8] it was -0.036% (inactive) and -0.475% (inactive). In addition, the Potency entry in [10] and in [12] was “inactive” throughout. Besides, the compound was classed as inactive in assay [11]. In addition, the max response in assay [9] was -6.94% (inactive) and -1.56% (inactive).

Take `Nc1cccc2c(N)cccc12`: the activation in [7] was -0.416% (inactive) and 0.0033% (inactive). In [9], the max response is -0.422% (inactive) and -2.29% (inactive).

Consider `CC(C)C(C)(C)C(C)(C)C(C)(C)S`, for which the Potency result in assay [6] and in assay [12] was “inactive” throughout. For the same compound, the activation in assay [7] was -1.05% (inactive) and -0.196% (inactive); in assay [8] it was 1.1% (inactive) and 1.7% (inactive). The compound was called inactive in assay [11] and in [13]. Also, the max response in assay [9] is -3.79% (inactive) and -2.56% (inactive).

`CC(=O)Nc1ccc(S(=O)(=O)Nc2cc(C)on2)cc1`: the compound was classed as inactive in assay [14], in [15] and in assay [16].

For the compound `O=C(c1ccccc1)c1ccccc1`, the Potency result in [10] is “inactive”. The call in assay [11] was inactive. The activation in assay [8] was -0.735% (inactive) and 18.8% (inactive). In assay [9], the max response is -0.839% (inactive) and -0.419% (inactive).

Consider `Nc1ncnc2n[nH]c(Nc3ccc(F)cc3)c12`, for which the outcome in assay [17], in assay [18], in assay [19] and in [20] was inactive.

In the case of `CCCCCCCCCCCCCCCC[n+]1ccccc1`, the Potency entry in [10] is “inactive”. For the same compound, in [11], the compound was called inactive. In addition, the activation in [8] is 5.1% (inactive). Further, the max response in assay [9] was 1.85% (inactive).

In the case of `Oc1ccccc1`, the call in assay [11] was inactive. Moreover, in assay [8], the activation was -1.73% (inactive) and 0.212% (inactive) and 0.333% (inactive). In [9], the max response is -1.31% (inactive) and -1.33% (inactive) and -1.91% (inactive). Moreover, the Potency result in assay [12] was “inactive”.

As for `COC(=O)C1=CO[C@@H](O)[C@@H]2C(CO)=CC[C@H]12`, the result in [17], in assay [18], in assay [19] and in assay [20] was inactive.

`CN1CCC(Nc2ncc3ncnc(Nc4ccc(F)c(Cl)c4)c3n2)CC1`: the Potency in assay [4] is 3.45 µM (active). Moreover, the call in [5] was inactive.

For the compound `CN(C)c1cc2c(Nc3ccc4c(cnn4Cc4ccccc4)c3)ncnc2cn1`, the Potency in assay [4] is 0.207 µM (active). For the same compound, the outcome in [5], in assay [17] and in assay [18] was inactive.
